ATG4B inhibitor: inhibitors of human ATG4B cysteine protease | 340,000 compounds, 0.51% hits | Q9Y4P1 | inhibition, % at 8.33 µM | ATG4B cleavage of LC3-PLA2, NBD-HPC fluorescence, 1 h; in the data active = inhibition above about 40%
Mot1-301 SUMO: inhibitors of SUMOylation pathway: yeast Mot1-301 growth rescue; S. cerevisiae Mot1-301 growth rescue, ATP luminescence, 38.5C; percent above DMSO median, 100 means doubled; growth rescue, % at 18.8 µM; 320,000 compounds, 1% hits;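 active = every valid replicate shows activation above 250% relative to neutral control wells; inactive = the rest, any valid replicate at or below 250%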
Calb FLC: affects C. albicans growth with fluconazole; C. albicans CaCi-2 (fluconazole-resistant clinical isolate) + fluconazole, Alamar Blue growth, 48 h; growth inhibition, % (test concentration not listed); 300,000 compounds, 0.57% hits; AID 1979;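 active = growth inhibition above about 58% in most replicates, limit read from the data, passing the limit was not always enough; inconclusive = exactly half the replicates above a set limit; inactive = most replicates below a set limit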;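 also: all wells also contain fluconazole at 8 µg/ml as a sub-toxic cotreatment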
FAS TE block: blocks the thioesterase domain of human fatty acid synthase; P49327; recombinant FAS-TE, OMFH fluorogenic substrate, fluorescence endpoint; inhibition, % at 15 µM; 360,000 compounds, 0.67% hits; AID 602261;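 active = compounds whose normalised, plate-corrected inhibition of enzyme fluorescence in the single-dose primary screen is 50% or more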
NadD inh: inhibitors of Staphylococcus aureus NadD. AID 602399. purified NadD enzyme, colorimetric absorbance read-out. inhibition, % at 20 µM. 360,000 compounds, 0.78% hits; in the data active = inhibition above about 26%
Mot1 SUMO dose: inhibits SUMO pathway, affecting Mot1-301 yeast growth; shares compounds with Mot1-301 SUMO; S. cerevisiae Mot1-301 galactose growth, ATP luminescence, 24 h; -100 = growth of slx-deleted rescue strain; growth activity, percent, % at 42 µM; 2,300 tested, under 10 active;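 active = Signal drops as the depositor expects, and the fitted half-maximal dose is no more than ten times the top valid tested dose; inconclusive = Poor fit, or a flat curve whose signal drops by 30% to 70%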;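 also: more negative values mean stronger growth rescue toward the control strain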
Hits are given with their value; n = inactive; u = inconclusive; x = no result shown; + = active, no number. Shown are actives, neighbours in structure and some others; about 3.1% of the full set was active somewhere.

SMILES | ATG4B inhibitor | Mot1-301 SUMO | Calb FLC | FAS TE block | NadD inh | Mot1 SUMO dose
Cc1ccc(N(CC(=O)NC2CCCC2)C(=O)CCC(=O)Nc2ccccn2)cc1C | n | 439 | n | n | n | n
COc1ccc2c(c1)cc(C(=O)N[C@H](C(=O)N1CCC(C(=O)O)CC1)C(C)C)n2C | n | n | n | n | n | x
COc1ccc(NC(=O)Cn2nnc(C(=O)NCc3ccc4c(c3)OCO4)c2N)c(OC)c1 | n | n | n | n | n | x
Cc1ccc(NC2CC(=O)N(c3ccc(N4CCCCC4)cc3)C2=O)cc1 (configuration not stated) | n | 680 | n | n | n | n
COc1ccc(NC(=O)c2ccc(-c3csc(C)n3)cc2)cc1 | n | 796 | n | n | n | n
COc1cccc(-c2ocnc2C(=O)Nc2ccc3c(c2)CCC3)c1 | n | 430 | n | n | n | n
CCOc1ccccc1N(CC(=O)Nc1ccccc1C(=O)N1CCCC1)S(C)(=O)=O | n | 586.3 | n | n | n | n
C=C1CCN([C@H](C(=O)NCc2ccc(Cl)cc2)C(C)C)S(=O)(=O)c2ccccc21 | n | n | x | n | n | x
O=C(O)CCSc1ccc([N+](=O)[O-])cc1[N+](=O)[O-] | n | 362.8 | n | n | n | n
O=C(COc1cnc2ccccc2n1)NCCC1=CCCCC1 | n | + | n | n | n | n
CN(C)C(=O)CCN1CCOCC1 | n | 560 | n | n | n | n
COc1cccc(NC(=S)NC(=O)c2cncc(Br)c2)c1 | n | 982.6 | n | n | n | n
CCCCOc1ccc(C(=O)Nc2ccc(CN3CCOCC3)cc2)cc1 | n | 361.7 | n | n | n | n
COc1ccc(C(=O)NCCN2CCOCC2)cc1S(=O)(=O)Nc1ccc(C)cc1 | n | n | x | n | n | x
COCCn1c(SCC(=O)Nc2cccnc2Cl)nc2cc(Cl)ccc2c1=O | n | n | x | n | n | x
CC(C)N(Cc1cc2ccccc2[nH]c1=O)C(=O)c1cccnc1 | n | n | n | n | n | x
Cc1ccc(/C=C/C(=O)c2ccc([N+](=O)[O-])o2)cc1 | n | + | n | x | x | n
CC1CCN(S(=O)(=O)c2cccc3cccnc23)CC1 | n | n | n | n | n | x
O=C(COc1cccnc1[N+](=O)[O-])Nc1ccc2c(c1)CCC2 | n | 811.0 | n | n | n | n
CC(C)(C)OC(=O)N1O[C@H]2CC1[C@@H]1[C@@H]2N=NN1CCc1ccncc1 | n | x | x | n | n | x
COc1ccc(S(=O)(=O)NCC(=O)N(CC(=O)NCC2CCCO2)Cc2ccccc2)cc1 (configuration not stated) | n | n | n | n | n | x
CCN1C(=NCc2cccc(Cl)c2)N[C@@H](c2cccc(F)c2)C(C(=O)OC)=C1C | n | 773 | n | n | n | n
O=C1c2ccccc2S(=O)N1c1cccc(F)c1 (configuration not stated) | x | x | x | n | n | x
CC1(C)C=C(c2ccc(O)cc2)CC(C)(C)N1 | n | 659.6 | n | n | n | n
CC(=O)CSc1ncnc2sc3c(c12)CCCC3 | n | 712 | n | n | n | n
SMILES | ATG4B inhibitor | Mot1-301 SUMO | Calb FLC | FAS TE block | NadD inh | Mot1 SUMO dose
CO/N=C(\C(=O)O)c1csc(NN=C(C)C)n1 | n | n | n | n | n | x
CCOc1ccc(NC(=O)CN(C)C(=O)CCCOc2ccc(Cl)c(C)c2)cc1OCC | n | n | n | n | n | x
CC1CC(C)CN(C(=O)COC(=O)c2nn(C)c(=O)c3ccccc23)C1 (configuration not stated) | n | n | n | n | n | x
O=C(O)C1CCCN1C(=O)c1cncc(Br)c1 (configuration not stated) | n | + | n | n | n | n
O=C(NCCCCl)C1CC(=O)N(CCc2ccc(F)cc2)C1 (configuration not stated) | n | n | n | n | n | x
CCCc1nc(NCc2ccccc2)c(C#N)c2c1CCCC2 | n | 789 | n | n | n | n
CCN1C(=O)N(c2ccc(Cl)cc2)C(C)=CC1(C)C | n | 837.0 | n | n | n | n
CC(C)c1ccc(C2CC(=O)c3cnc(NC(=O)c4ccco4)nc3C2)cc1 (configuration not stated) | n | n | n | n | n | x
